# Measured values: PubChem BioAssay (Tox21)
# Unmarked numbers belong to inactive results. A call without a number means that no potency is given here. The source made the active and inactive calls. The call rests on the fitted dose curve.
# Target: Gonadotropin-releasing hormone receptor (Homo sapiens) (UniProt P30968)
# Test: Human gonadotropin-releasing hormone receptor (GnRHR) small molecule agonists, calcium flux assay in GnRHR-HEK293 cells (AID 1920063); further: nearly all actives have a fitted effect of over 35% in size
# Settings: calcium flux fluorescence, agonist mode; series mostly up to 57.6 µM
# Text: National Center for Advancing Translational Sciences [NCATS]
# Division of Preclinical Innovation [DPI]
# U.S. Environmental Protection Agency [EPA]
# National Institutes of Environmental Health Sciences [NIEHS]
# National Toxicology Program [NTP]
# U.S. Food and Drug Administration [FDA]
# Gonadotropin-releasing hormone receptor (GnRHR) is a G-protein-coupled receptor (GPCR) and acts (through phospholipase C) to increase intracellular inositol trisphosphate and then release intracellular calcium stores. Cell-based GnRHR-Hek293 calcium influx assay is using HEK293 cells that have been genetically engineered to express the human GnRHR, which activity can be measured by calcium signaling. A compound/drug can activate (agonist) GnRHR that can be monitored by levels of intracellular calcium.
# GnRHR-HEK293 cells developed by Codex Corp contain human GnRHR reporter gene, which was stably integrated into HEK 293 cells. The compound activation can be detected by fluorescence intensity via calcium flux assay. This cell line has been used to screen the Tox21 10K compound library to identify GnRHR agonists.
# GnRHR-Hek293 cells were dispensed at 1500cells/4uL/well in 1536-well black wall/clear bottom plates using a multidrop dispenser. After the assay plates were incubated at a 37 C/5% CO2 incubator for 18 hours, 4 uL of Calcium Dye Solution was added to each well. The plates were incubated at 37 C for 1 hour. For agonist mode, 23 nL of compounds dissolved in DMSO, positive controls or DMSO only was transferred to the assay plate by a pin tool station. The fluorescence intensity in the plates was measured using FDSS 7000EX kinetic plate reader with a filter set of Ex/Em=480/540 for 3 min at 1 sec intervals. Each test compound was measured at 15 concentrations and in triplicates.
# Gonadotropin-releasing hormone receptor (Homo sapiens), sequence (P30968 whole entry, looked up): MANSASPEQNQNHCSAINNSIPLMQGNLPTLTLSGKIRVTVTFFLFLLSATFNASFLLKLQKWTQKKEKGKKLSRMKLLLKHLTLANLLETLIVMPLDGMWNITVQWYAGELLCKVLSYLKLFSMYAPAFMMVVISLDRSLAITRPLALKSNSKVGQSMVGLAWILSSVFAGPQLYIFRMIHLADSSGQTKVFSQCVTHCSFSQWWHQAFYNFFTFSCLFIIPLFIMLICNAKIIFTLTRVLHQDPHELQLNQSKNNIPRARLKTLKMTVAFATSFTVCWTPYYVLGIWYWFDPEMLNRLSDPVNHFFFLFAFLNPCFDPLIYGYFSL
Structure (SMILES),Potency,activity change
Oc1ccccc1C=NCc1ccccc1,inactive,
O=C(O)CC(C(=O)O)S(=O)(=O)O (stereo not given),inactive,
CCCCCCC(O)CCCCCCCCCCC(=O)OC (stereo not given),inactive,
CCN(CC)CCNC(=O)COc1ccc(Cl)cc1,inactive,
Brc1c2ccccc2cc2ccccc12,inactive,
Brc1ccc(-c2ccccc2)cc1,inactive,
CCOC(=O)c1ccc(OC(=O)CCCCCN=C(N)N)cc1,inactive,
CC1=NC(C)OC1C (stereo not given),inactive,
c1ccc(-c2nn[nH]n2)cc1,inactive,
Nc1cc(S(=O)(=O)O)ccc1O,inactive,
NS(=O)(=O)Cc1noc2ccccc12,inactive,
C/C(=C\C(C)CC(C)CC(C)C)C1CC(=O)OC1=O (stereo not given),inactive,
CC(=O)N[C@@H](CCC(N)=O)C(=O)O,inactive,
CCCCNc1ccc(NCCCC)c2c1C(=O)c1ccccc1C2=O,,"-0.141% [at 11.8 µM, stronger effect = higher value]"
CCCCCCCC/C=C/C(=O)O,inactive,
CCOC(=O)c1ccc(NC(=O)CN2CCCCC2)cc1,inactive,
CCC1(CO)COCOC1,inactive,
CC(C)=CC(=O)C=C(C)C,inactive,
CCOC(=O)[C@H](C)O,inactive,
O=C(O)c1cn(C2CC2)c2cc(Cl)c(F)cc2c1=O,inactive,

Structure (SMILES),Potency,activity change
O=C(c1ccco1)N1CCNCC1,inactive,
Clc1ccc2n[nH]nc2c1,inactive,
COCCOCC(OC)OC,inactive,
CCOC(=O)C(=O)c1csc(NC=O)n1,inactive,
C1CC(COCC2CO2)CCC1COCC1CO1 (stereo not given),inactive,
C=C/C(C)=C/C/C=C(\C)CCC=C(C)C,inactive,
O=C(CCN1CCC(c2ccccc2)C1)c1ccc2c(c1)OCCO2 (stereo not given),inactive,
Cc1cc(CC(=O)O)c(C)n1-c1ccc(Cl)cc1,inactive,
C=C(C)C(=O)OCC(C)(C)COC(=O)C(=C)C,inactive,
O=S(=O)(O)c1ccc(Cl)cc1,inactive,
CC(c1cc(C(C)(C)C)cc(C(C)(C)C)c1O)c1cc(C(C)(C)C)cc(C(C)(C)C)c1O,inactive,
CCCc1ncc(C(=O)O)s1,inactive,
CC(NC(CCc1ccccc1)C(=O)O)C(=O)N1C(=O)N(C)CC1C(=O)O (stereo not given),inactive,
CCCCCCCCOC(C)=O,inactive,
Cn1cccc1,inactive,
CC(=O)Nc1cc(S(=O)(=O)O)cc2cc(S(=O)(=O)O)c(N=Nc3ccccc3)c(O)c12,inactive,
CCCCCCCCCCCCCCCCCCOCCO,,"0.36% [at 11.8 µM, stronger effect = higher value]"
CCCCN(CCCC)C(=O)N(CCCC)CCCC,inactive,
O=C(O)Cc1c(Cl)ccc(Cl)c1Cl,inactive,
CCOc1nc2cccc(C(=O)O)c2n1Cc1ccc(-c2ccccc2-c2nn[nH]n2)cc1,inactive,
